Screens deposited in PubChem by National Center for Advancing Translational Sciences (NCATS).
HCV inh: HCV inhibition | Huh7.5.1 HCVcc-Cre infection, luciferase reporter, 44 h | Potency, µM (series often up to 41.8 µM), for the others: top-dose activity change, negative = inhibition, usual class: inhibitors | 3.4% of 340,000 active | AID 651820; also: % is scaled to controls: 0 for no effect and ±100 for the full control effect
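Cells seeded at 1,000/well and cultured 4 h, then compounds added followed by HCVcc-Cre virus (~0.5 moi). After 44 h further culture, luciferase substrate was added, plates held 15 min at room temperature, and luminescence read for 15 sec.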
AMA1 RON2 block: inhibitors of Plasmodium falciparum AMA1-RON2 interaction; AlphaScreen AMA1-biotinylated RON2 peptide binding; Potency, µM (titrated, usually from 58.2 µM), inactives show at the highest dose activity change, negative = inhibition, actives largely listed as inhibitors; 0.2% of 360,000 active; AID 720542;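 also: 0% = vehicle wells and -100% = peptide control; nearly all actives have a fitted effect of over 45% in size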
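AMA1 (3D7) with his tag at 25 nM final met compounds first, then biotinylated RON2 peptide at 25 nM; detection used donor plus acceptor beads, 10 µg/mL apiece, read by AlphaScreen after 30 min at room temperature.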
SARS PLP yeast: SARS-CoV PLP inhibition in yeast; S. cerevisiae expressing SARS-CoV PLpro, growth rescue; Potency, µM (highest dose often 32.9 µM), without a hit: at the highest dose activity, positive = growth rescue, most hits filed as activators; 0.19% of 330,000 active; calls by dose curve; also: 0% is about no effect; nearly all actives have a fitted effect of over 55% in size
Pf growth 48h: inhibits P. falciparum growth in the first generation, 48 h | P. falciparum luciferase growth in erythrocytes, 48 h | Potency, µM (series often up to 28.7 µM), without a hit: at the highest dose activity change, negative = inhibition, actives largely listed as inhibitors | 5.9% of 310,000 active | AID 504832; also: % is scaled to controls: 0 for no effect and ±100 for the full control effect
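Here the parasites carry a stable luciferase gene and grow inside erythrocytes in Albumax-based RPMI medium with compound for one erythrocytic cycle. Activity is scored as loss of luminescent signal.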
Pf growth 96h: inhibits malaria parasite growth, 96 h; P. falciparum luciferase reporter growth, 96 h; AID 504834; Potency, µM (highest dose often 28.7 µM), without a hit: at the highest dose activity change, negative = inhibition, hits mostly inhibitors; 6.9% of 320,000 active; also: % is scaled to controls: 0 for no effect and ±100 for the full control effect
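96 h incubation, 37 C, 5% CO2, of luciferase-reporter P. falciparum-infected RBCs (2% hematocrit, 0.05% parasitemia final) with test compounds; endpoint luminescence.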
NS1 inh: inhibitors of influenza NS1 protein function. 0.4% of 270,000 active. Potency, µM (series often up to 46.1 µM), for inactives: at the top dose activity, positive = more growth; calls by dose curve; also: actives are rising curves; nearly all actives have a fitted effect of over 50% in size
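In this qHTS, NS1 from influenza A is expressed in budding yeast, where it slows growth. Cells are switched from glucose to 2% galactose medium (pH 6.0, -URA), treated with compound, and growth recovery is read at OD600.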
* hit, by the source's call; i = inactive; ? = inconclusive; . = not tested or not shown; [ ] = another dose, or the depositor's remark. In the library only some 12% were active in any assay of this set; here they are far more common. Unless noted, calls follow the shape of the dose curve; as a rule, active = well fitted curve in the direction sought with a large enough effect; inconclusive = small, poorly fitted or top-dose-only effect, or another doubt; inactive = no such curve, though single readings can be large; an effect the other way counts as inactive or inconclusive. Potency is read from the fitted curve at half-maximal effect.

SMILES	HCV inh	AMA1 RON2 block	SARS PLP yeast	Pf growth 48h	Pf growth 96h	NS1 inh
COc1ccc(-c2cccc(C(=O)Nc3ccccc3C)c2)cc1	1%	-16%	-12%	4%	9.3µM*	3%
O=C1CCC([N+](=O)[O-])C(c2ccc(C(F)(F)F)cc2)N1 (configuration not stated)	22%	-11%	.	.	.	.
Cc1ccc(OCCC(=O)Nc2ccc(C)c(F)c2)cc1	?	4%	-2%	15%	-7%	-6%
CCCn1nnc(NC(=O)c2ccc3c(c2)OCO3)n1	7%	15%	1%	84%	158%	7%
Cc1c(C)n2c(SCC(=O)Nc3ccc4c(c3)OCCO4)nnc2[nH]c1=O	10%	-12%	4%	9.3µM*	?	.
CC1CN(c2ccc([N+](=O)[O-])cc2Cl)CCN1S(C)(=O)=O (configuration not stated)	-21%	-8%	-1%	3.3µM*	61%	-8%
O=S(=O)(NC1CCCCC1N1CCN(c2cccc(Cl)c2)CC1)c1ccccc1 (configuration not stated)	-25%	-5%	-14%	15µM*	-6%	-17%
CN(C)C(=O)CSc1ccc(S(=O)(=O)N2CCCC2)cn1	?	-2%	-1%	?	-1%	.
COc1ccc(Nc2nc(NC(C)(C)C)nc(N3CCCC3)n2)c(OC)c1	5.6µM*	?	-34%	.	4.7µM*	-159%
Cc1ccc(N2C(=O)N(CC(=O)Nc3ccc(C)c(C)c3)C(=O)C2C)cc1 (configuration not stated)	?	0%	.	12%	-11%	.
Cc1c(CN2CCC(C(=O)Nc3ccc(Oc4ccccc4)nc3)CC2)cnn1C	-30%	-3%	6%	-11%	?	1%
O=C(Nc1cc(S(=O)(=O)N2CCOCC2)ccc1N1CCCCC1)c1ccccc1	?	-9%[11.6 µM]	3%	?	4.7µM*	.
CCc1ccc2c(c1)cc(CN(C(=S)Nc1ccccc1C)C1CC1)c1nnnn12	-8%	-14%	2%	3.3µM*	?	1%
CCOc1ccc(C(=O)NCc2ccco2)cc1Cl	6%	2%	0%	?	?	25%
O=C(c1cc2cc(F)ccc2[nH]1)N1CCc2ccccc21	4%	0%	0%	?	?	-1%
CC1CCN(Cc2c(C(=O)N/N=C/c3cc(Cl)ccc3O)nnn2-c2nonc2N)CC1	10µM*	71%	?	?	3%	-15%
COc1cc(/C=C(/C#N)c2ccc(F)cc2)ccc1Oc1ccc([N+](=O)[O-])cn1	2.5µM*	-26%	18%	4.7µM*	-17%	10%
Nc1ccc(C(=O)N2CCN(S(=O)(=O)c3ccc4c(c3)OCCCO4)CC2)cc1[N+](=O)[O-]	?	-7%	-2%	?	?	.
Cc1ccc(CSCCNC(=O)c2ccc(N(C)S(=O)(=O)c3ccccc3)cc2)cc1	11µM*	-3%	-6%	6%	77%	2%
CCN1CCN(c2sc(S(=O)(=O)CC)nc2S(=O)(=O)c2ccc(Cl)cc2)CC1	.	-4%	.	.	.	.
COc1cc([C@@H]2Oc3cc(C4Oc5cc(O)cc(O)c5C(=O)[C@H]4O)ccc3O[C@H]2CO)ccc1O (some centres not stated)	?	35%	.	10µM*	13µM*	.
FC(F)(F)c1cccc(N2CCN(C(=S)NCC3CCCO3)CC2)c1 (configuration not stated)	11µM*	2%	-6%	?	41%	.
CCc1ccc2[nH]c(=O)c(CN(Cc3ccccc3OC)C(=O)Nc3ccccc3OC)cc2c1	7.9µM*	-16%	-3%	12µM*	.	10%
CC(C)Nc1nc(NCCO)nc2ccccc12	.	-5%	.	.	.	.
C/C(=N/NC(=O)CNC(=O)C(c1ccccc1)c1ccccc1)c1ccco1	-1%	9%	0%	34%	0%	-1%
CCOC(=O)C1CCCN(C(=O)C2(c3ccc(Cl)cc3)CCCC2)CC1 (configuration not stated)	.	15%	.	.	.	.
O=C(CCl)NC(Cc1ccccc1)c1ccccc1 (configuration not stated)	-19%	8%	1%	?	10µM*	-2%
CC(=O)c1ccc(-c2ccc([C@H]3[C@@H]4C=CCC[C@@]4(C)C(=O)N3Cc3ccccc3)c(F)c2)cc1	?	-5%	0%	12µM*	?	8%
